Screening results: PubChem BioAssay, National Center for Advancing Translational Sciences (NCATS)
RXFP1 antag = antagonists of human relaxin receptor RXFP1. 350,000 tested, 0.59% active. AID 1259400. HEK293-RXFP1, relaxin-stimulated cAMP HTRF, 30 min; active compounds read low. activity change, negative = inhibition, % at 57.5 µM;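 active = activity change of -60% or lower, but not beyond a set lower limit; inconclusive = change between -60% and -40%, or beyond the set limit; inactive = change above -40%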; also: % is scaled to controls: 0 for no effect and ±100 for the full control effect
pAkt inh = inhibitors of Akt phosphorylation | Neuro2A IGF-stimulated pAkt S473 HTRF, 20 min; active compounds read low | 360,000 tested, 0.32% active | AID 651550 | activity change, % for hits at 50 µM; in the data active = activity change below about -80%; inconclusive = mostly about -51% to -80%; also: % is scaled to controls: 0 for no effect and ±100 for the full control effect
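Neuro2A cells in DMEM with 0.5% FBS, overnight at 37 deg C, given compound at single 50 µM final, then IGF (6 nM final) for 20 min at 37 deg C. Lysed; phospho-Akt Ser473 by HTRF after 24 h, 665/615 ratio.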
gsp antagonist = antagonists of gsp mutant (McCune-Albright syndrome) | gsp-mutant cells, cAMP HTRF, 30 min | Potency, µM (series often up to 76.9 µM), for inactives: top-dose activity change, negative = inhibition, usual class: inhibitors | 340,000 tested, 0.4% active; calls by dose curve; cell line not stated here;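 also: intracellular cAMP measured with PDE inhibitor Ro 20-1724 present during compound exposure; potency is read from the fitted curve at half-maximal effect; % is scaled to controls: 0 for no effect and ±100 for the full control effect; nearly all actives have a fitted effect of over 65% in size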
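HTRF cAMP measurement after 30 min RT detection following 30 min, 37C compound treatment alongside […] (added as 300 uM solution) in G418-selected cells seeded at 2000/well and grown 16–24 h.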
gsp ag = agonists of gsp mutant (McCune-Albright syndrome); gsp mutant cells, cAMP HTRF, 30 min; Potency, µM (titrated, usually from 76.9 µM), without a hit: at the highest dose activation (cAMP increase), actives largely listed as activators; 340,000 tested, 0.13% active; active = well fitted activation curve with a large enough effect; inconclusive = small, poorly fitted or top-dose-only effect, or another doubt; inactive = no such curve, though single readings can be large or run the other way; cell line not stated here;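 also: phosphodiesterase inhibitor Ro 20-1724 added with compounds to block cAMP breakdown; potency is read from the fitted curve at half-maximal effect; nearly all actives have a fitted effect of over 60% in size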
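Cells stably selected in G418 were plated at 2000/well, grown 16-24 hr, then given compounds in DMSO with the PDE inhibitor […] (300 uM solution added) for 30 min at 37C; cAMP was read by HTRF.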
RXFP1 ag = activates the human relaxin receptor RXFP1. Q9HBX9. HEK293T-RXFP1 cAMP TR-FRET, 30 min; response scale: percent of porcine relaxin response, buffer zero. Potency, µM (titrated, usually from 57.5 µM), for inactives: at the top dose activation, most hits filed as activators. 370,000 tested, 0.3% active. AID 2676; also: potency is read from the fitted curve at half-maximal effect; % is scaled to controls: 0 for no effect and ±100 for the full control effect; nearly all actives have a fitted effect of over 60% in size
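Agonist response is measured as cAMP accumulation in an RXFP1-transfected HEK293T line under PDE4 inhibition. Values are scaled between buffer-only and 29 nM porcine relaxin, and EC50s come from standard Hill equation fits.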
ClpP mod = qHTS Assay for Activators of ClpP; ATP-dependent Clp protease proteolytic subunit (Bacillus subtilis (strain 168)), P80244; purified B. subtilis ClpP, FRET peptide cleavage, 20 min; Potency, µM (highest dose often 57.5 µM), inactives show at the top dose activity change, negative = active; 340,000 tested, 1.9% active; AID 651965, 2013; active = well fitted falling curve with a large enough effect; inconclusive = small, poorly fitted or top-dose-only effect; inactive = no such curve, though single readings can be large or run the other way; also: potency is read from the fitted curve at half-maximal effect; the source files actives as falling curves though it sought activators and does not explain the sign; nearly all actives have a fitted effect of over 65% in size
Target sequence (P80244 whole entry, looked up): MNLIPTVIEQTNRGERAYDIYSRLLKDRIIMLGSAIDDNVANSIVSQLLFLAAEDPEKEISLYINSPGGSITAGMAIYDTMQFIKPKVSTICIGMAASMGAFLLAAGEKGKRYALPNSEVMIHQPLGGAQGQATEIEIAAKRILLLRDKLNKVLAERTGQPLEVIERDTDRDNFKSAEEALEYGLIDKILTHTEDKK
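ClpP 10 microg/mL final, pH 8 Tris/KCl buffer with BSA, glycerol, Tween-20; compound pinned in; FRET-FV substrate; RT 20 min; Ex320/Em430; ΔFRET vs ADEP 5.8 microM, DMSO, no enzyme.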
ClpP inh valid = validation of B. subtilis ClpP protease hits (inhibitors); shares compounds with ClpP mod; purified B. subtilis ClpP, FRET-FV substrate cleavage, 20 min; Potency, µM (doses to about 57.5 µM), without a hit: top-dose activity change, negative = inhibition, hits mostly inhibitors; 470 tested, 40% active; also: potency is read from the fitted curve at half-maximal effect; % is scaled to controls: 0 for no effect and ±100 for the full control effect; nearly all actives have a fitted effect of over 70% in size
The depositor's hits bear a star; i = inactive; ? = inconclusive; · = not tested or not shown; [ ] = another dose, or the depositor's remark. Rows were chosen to be rich in hits. Some 2.7% of all compounds tested hit in one or more screens of this group. Unless noted, calls follow the shape of the dose curve; as a rule, active = well fitted curve in the direction sought with a large enough effect; inconclusive = small, poorly fitted or top-dose-only effect, or another doubt; inactive = no such curve, though single readings can be large; an effect the other way counts as inactive or inconclusive.

SMILES | RXFP1 antag | pAkt inh | gsp antagonist | gsp ag | RXFP1 ag | ClpP mod | others
Oc1ccccc1C=Nc1ccccc1-c1nc2ccccc2[nH]1 | 10 | i | -2% | 8%[15.4 µM] | 2% | 28µM*
NC(=S)Nc1cc2ccccc2c2ccccc12 | 7 | i | -4% | -22% | 1% | 34% | ClpP inh valid=19%
Cc1nc(-c2ccc(Cl)cc2)sc1C1(C)CC(c2c(Cl)cccc2Cl)=NO1 (configuration not stated) | · | i | -1% | · | -3% | 10µM* | ClpP inh valid=27µM*
Cc1cc2ccccc2c(=O)n1CC(=O)N1CCN(c2cccc(Cl)c2)CC1 | 5 | i | -4% | -2%[15.4 µM] | 9% | -27%
CCc1ccc(N(C(=O)c2snc(C(N)=O)c2N)C(C(=O)NCC2CCCO2)c2cccs2)cc1 (configuration not stated) | ? | i | ? | -24% | -2% | ·
O=S1(=O)CCOCCCN1Cc1ccc(F)cc1 | · | · | · | · | · | -1%
O=C(CCn1c(=S)[nH]c2cc3c(cc2c1=O)OCO3)NCCc1ccccc1Cl | -13 | i | · | -37% | · | -5%
Cc1ccc(-c2cn3c(n2)sc2cc(C(=O)NCc4cccs4)ccc23)cc1 | -20 | · | · | · | 7% | 7.1µM* | ClpP inh valid=27µM*
CC(C)CN1C(=O)c2ccc(NC(=O)c3ccco3)cc2C1=O | -17 | i | 6% | 0%[15.4 µM] | 0% | ·
CCc1noc(C)c1C(=O)OCC(=O)Nc1nc(-c2ccc(F)c(F)c2)cs1 | -13 | i | 40µM* | 8% | 0% | -2%
CCOC(=O)CCNC(=O)Nc1cc2nc(C)n(Cc3cccc(Cl)c3)c2nc1C | 0 | i | 10% | -12% | 0% | ·
COc1ccccc1CNC(=O)c1ccc(Nc2nc3ccccc3n3nnnc23)cc1 | -14 | · | · | · | 15% | i | ClpP inh valid=15µM*
COc1ccc(CCc2c[nH]c(=O)c3cncnc23)cc1OC | · | · | · | · | · | 3%
CCCS(=O)(=O)N1CCCC(C(=O)NC(C)c2ccc3c(c2)OCCO3)C1 (configuration not stated) | -9 | -114%* | 4% | -40% | 0% | 0%
Cc1ccc(C)c(N(CC(=O)Nc2ccc(-c3nc4ccc(C)cc4s3)cc2)S(C)(=O)=O)c1 | -5 | i | -3% | -18% | 0% | 10µM* | ClpP inh valid=31µM*
O/N=C/c1cn(-c2ccccc2)nc1-c1ccc2c(c1)OCCO2 | 2 | i | 18% | 1% | 1% | -4%
Cc1cc(C)n2nc(C(=O)Nc3ccc4c(c3)OCO4)nc2n1 | -7 | i | -5% | ? | 19% | -3%
CCOc1cccc2cc(S(=O)(=O)c3ccccc3F)c(=O)oc12 | · | · | · | · | -1% | -1%
c1cncc(-c2nnc(-c3cccs3)o2)c1 | 4 | i | 12% | 9% | 0% | 8.9µM* | ClpP inh valid=19µM*
Cc1ccc(-c2nc3cc(C(C)C)ccc3o2)cc1NC(=O)c1cc2ccccc2o1 | -4 | · | · | · | 8% | ? | ClpP inh valid=31µM*
COc1ccc(NC(=O)c2nc[nH]c2C(=O)Nc2ccccc2C)cc1 | 1 | · | 22% | -12% | 2% | 72% | ClpP inh valid=-12%
COc1ccccc1NC(=O)c1ccc(COc2ccc3c(c2)CCC3)cc1 | 3 | i | 4% | 7% | -2% | 219% | ClpP inh valid=-19%
Cc1nn(-c2ccc(F)cc2)c2sc(C(=O)N3CCCCCC3)cc12 | -3 | i | -3% | 22% | 1% | -1%
Cc1ccc(CNC(=O)c2cnc(N3CCCCC3)c3ccccc23)cc1 | ? | · | · | · | 17% | ?
CCN(CC)S(=O)(=O)c1cccc(NC(=O)Nc2cccc(C(F)(F)F)c2)c1 | -16 | i | 32µM* | -33% | -1% | 2%
SMILES | RXFP1 antag | pAkt inh | gsp antagonist | gsp ag | RXFP1 ag | ClpP mod | others
COc1ccc(CNC(=O)C/C(C)=N/NC(=O)COc2ccc(C)cc2Br)cc1 | -23 | i | 19% | 1%[15.4 µM] | 0% | ·
O=C(Nc1ccccc1)c1cccc(C(=O)Nc2ccccc2)n1 | 5 | i | 7% | 4% | 6% | 68% | ClpP inh valid=24µM*
COCC(=O)Nc1ncc(S(=O)(=O)c2ccc([N+](=O)[O-])cc2)s1 | -7 | i | 0% | 6%[15.4 µM] | 1% | -1%
CC1(C(=O)N(CC(=O)NC2CCCC2)Cc2ccco2)CC(=O)N=C2C=CC=CN21 (configuration not stated) | -26 | i | 4% | 2% | 2% | 3.2µM* | ClpP inh valid=17µM*
CC(C)OCCCNC(=O)Cn1c(-c2cccs2)cc2cc(F)ccc21 | · | · | · | · | 4% | 4%
CCc1ccc(Cn2nnc3c(=O)[nH]c(C4CCCN(C(=O)c5cccc(Cl)c5)C4)nc32)cc1 (configuration not stated) | -20 | · | · | · | -1% | -2%
COc1ccccc1OCCNC(=O)c1ccc2c(c1)OCCO2 | 3 | i | -1% | 0% | -1% | 7.9µM* | ClpP inh valid=-1%
O=C(COC(=O)c1ccccc1Oc1ccccc1)Nc1ccc(Br)cc1 | · | · | · | · | · | 1%
CC(=O)Nc1nnc([N+](=O)[O-])s1 | 6 | i | · | ? | · | -4%
CCC1CCCN1Cn1cnc2c([nH]c3ccc(Cl)cc32)c1=O (configuration not stated) | -5 | i | -1% | 12%[15.4 µM] | 2% | -30%
CC1(c2nnc(-c3cccc(Cl)c3)o2)CC(c2cccc([N+](=O)[O-])c2)=NO1 (configuration not stated) | · | i | -8% | · | 0% | -2%
Cc1nc(C)c(-c2csc(Nc3ccccn3)n2)s1 | -17 | i | -13% | -22% | 0% | -9%
Cc1ccc2[nH]c3c(c2c1)CCc1cn[nH]c1-3 | 6 | · | -13% | -28% | 0% | 2.8µM* | ClpP inh valid=24µM*
COc1ccc(S(=O)(=O)N2CCOCC2)cc1NC(=O)c1ccccc1-c1ccc(C(F)(F)F)cc1 | 6 | i | -9% | 11% | 0% | 51% | ClpP inh valid=?
Cc1ccc2oc(-c3cccc(NC(=O)c4cc(-n5cnnc5)ccc4Cl)c3)nc2c1 | -8 | i | 8% | 7% | 10% | 134% | ClpP inh valid=-23%
CC(C)CN1C(=O)c2ccc(NC(=O)c3ccccc3F)cc2C1=O | -5 | i | 5% | -10% | -3% | 32µM*
COc1ccc(Nc2cc(C(=O)NC3CCCC3)c3ccccc3n2)cc1 | -7 | · | · | · | 15% | 38% | ClpP inh valid=-10%
